# Measured values from PubChem BioAssay.
# For part of these data: Entries with a potency or affinity are not part of this list. Active and inactive are the calls of the source.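 How the source made its calls, unless noted: active means earlier screen potentiator hit that boosts the TRPC4 ion channel at some dose, with a dose response; inactive means no potentiation, no dose response, or not a prior hit.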
# Key:
# [1] = test system: TRPC4 beta (transient receptor potential cation channel C4), mouse; assay: TRPC4 cation channel opening, retest – cell-based, Fluo4 calcium, HEK293 TRPC4beta/mu-opioid, duplicates, 10 µM, confirmation (AID 2426;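 active means fluorescence ratio normalized to control raised more than 50% in primary screen plus both repeat runs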); conditions: Fluo4 calcium fluorescence, at 10 µM; active compounds read high
# [2] = test system: transient receptor potential cation channel C4 beta (TRPC4), mouse; assay: TRPC4 cation channel opening, second retest – cell-based, second round, Fluo4, HEK293 TRPC4beta/mu-opioid, 1 µM, confirmation (AID 2461;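 active means primary screen active and over 50% activation in each of two duplicate runs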); conditions: Fluo4 calcium fluorescence, at 1 µM; active compounds read high
# [3] = test system: TRPC4 (transient receptor potential cation channel C4 beta), mouse; assay: potentiation of DAMGO EC20 TRPC4 response – cell-based, second round, Fluo-4, HEK293 TRPC4beta/mu-opioid, 1 µM, confirmation (AID 2554;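 active means primary screen hit whose fluorescence ratio, in both repeats, exceeds the weak agonist control mean by 3 SD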); conditions: DAMGO EC20, Fluo-4 calcium flux, at 1 µM; active compounds read high
# [4] = test system: TRPC4 beta (transient receptor potential cation channel C4), mouse; assay: potentiation of DAMGO EC20 TRPC4 response – cell-based, Fluo-4, HEK293 TRPC4beta/mu-opioid, confirmation (AID 2555;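 active means primary screen hit whose calcium fluorescence ratio, in both repeats, exceeds the weak agonist control mean by 3 SD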); conditions: DAMGO EC20, Fluo-4 calcium flux, at 10 µM; active compounds read high
# [5] = target: Short transient receptor potential channel 4 (Mus musculus) (UniProt Q9QUQ5); assay: blockers of DAMGO-evoked TRPC4 calcium flux – cell-based, Fluo4, HEK293 TRPC4beta/mu-opioid, confirmation (AID 2636;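 active means calcium signal cut by more than 3 SD below the full-agonist control yet still positive, in both repeats and the earlier primary screen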); conditions: at 10 µM; active compounds read high
# [6] = target: Short transient receptor potential channel 4 (Mus musculus) (UniProt Q9QUQ5); assay: blockers of DAMGO-evoked TRPC4 calcium flux – cell-based, second round, Fluo4, HEK293 TRPC4beta/mu-opioid, 1 µM, confirmation (AID 2637;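 active means calcium signal ratio cut to more than 3 SD under the fully stimulated control mean yet still positive, in both repeats and the primary screen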;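 on inhibition: percent of integrated ratio relative to wells lacking test compound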); conditions: at 1 µM; active compounds read high
# [7] = target: Short transient receptor potential channel 4 (Mus musculus) (UniProt Q9QUQ5); assay: calcium entry via TRPC4 opening agents – cell-based, HEK293 TRPC4/mu-opioid, Fluo-4 calcium, dose response (AID 434937;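 active means primary screen activator hit with a dose response curve and TRPC4 channel activation at any tested dose; inactive means no activation, no dose response, or not a primary hit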)
# [8] = target: Short transient receptor potential channel 4 (Mus musculus) (UniProt Q9QUQ5); assay: potentiation of DAMGO-evoked TRPC4 calcium signal – cell-based, HEK293 TRPC4/mu-opioid, Fluo-4 calcium, EC20 DAMGO, dose response (AID 434941);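 further: calcium entry triggered by an EC20 dose of DAMGO at the co-expressed mu-opioid receptor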
# [9] = target: Short transient receptor potential channel 6 (Mus musculus) (UniProt Q61143); assay: TRPC6 blockade by TRPC4 inhibitor hits – cell-based, HEK293, membrane potential dye, duplicate, selectivity assay for TRPC4 inhibitor project, confirmation (AID 434948;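 active means active in primary screen and both duplicates, each dropping signal beyond three positive-control SD with fluorescence still positive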); conditions: HEK293 TRPC6, membrane potential dye fluorescence, at 10 µM, stimulated with maximal-effect acetylcholine; active compounds read high
# [10] = target: Short transient receptor potential channel 6 (Mus musculus) (UniProt Q61143); assay: TRPC6 opening by TRPC4 activator hits – cell-based, HEK293, membrane potential dye, duplicate, selectivity assay for TRPC4 activator project, confirmation (AID 434950;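 active means membrane potential signal rise above negative control mean plus 3 SD in both duplicates, also active in the earlier TRPC4 screen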); conditions: HEK293 TRPC6, membrane potential fluorescence, at 10 µM; activation: active compounds read high; outcome: activation
# [11] = target: Short transient receptor potential channel 6 (Mus musculus) (UniProt Q61143); assay: positive modulators of mouse TRPC6 channel – HEK293 cells, membrane potential dye, duplicate, selectivity assay for TRPC4 potentiator project, confirmation (AID 434952;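 active means compound raising the membrane signal above positive-control mean plus 3 SD in both repeats, and a primary screen hit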); conditions: HEK293 TRPC6, membrane potential dye fluorescence, at 10 µM, maximal acetylcholine added after compound; active compounds read high
# [12] = target: Short transient receptor potential channel 4 (Mus musculus) (UniProt Q9QUQ5); assay: calcium flux activators in TRPC4/5HT1a cells, counter-screen for TRPC4 activator project, cell-based, second counter screen, HEK293 TRPC4/5HT1a, Fluo-4 (AID 434977;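 active means calcium signal rise above buffer-control mean plus 5 SD in both duplicates, and also a hit in the primary screen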); conditions: Fluo-4 calcium flux, at 10 µM; active compounds read high
# [13] = serotonin-gated TRPC4 signal block – cell-based, second counter screen, HEK293 TRPC4/5HT1a, Fluo-4, counter-screen for TRPC4 inhibitor project, confirmation (AID 434978;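 active means primary screen active whose calcium signal fell more than 3 SD beyond the full-serotonin control mean in both duplicate plates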;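 on outcome: serotonin given first at submaximal then at maximal dose after compound preincubation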); conditions: Fluo-4 calcium flux, at 10 µM, serotonin added to trigger calcium flux; active compounds read high
# [14] = test system: TRPC4 (mouse), co-expressed with 5HT1a in HEK293; assay: enhancement of serotonin-evoked TRPC4 response – cell-based, second counter screen, HEK293 TRPC4/5HT1a, Fluo-4, counter-screen for TRPC4 potentiator project, confirmation (AID 434979;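 active means signal rise over 3 SD above mean of control wells given weak agonist, in both repeats and first screen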); conditions: Fluo-4 calcium flux, at 10 µM, serotonin added at its EC20 dose; active compounds read high
# [15] = nonspecific calcium rise without TRPC4 – cell-based, HEK293 mu-opioid receptor line, counter-screen for TRPC4 activator project, confirmation (AID 449723;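 active means hit in primary screen, with calcium signal over 5 SD above buffer well mean in both duplicates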;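 further: counter screen cells carry the mu-opioid receptor alone and lack TRPC4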); conditions: HEK293 mu-opioid cells, Fluo-4 calcium fluorescence, at 10 µM; active compounds read high
# [16] = nonspecific potentiation of DAMGO calcium response – cell-based, HEK293 mu-opioid receptor line, counter-screen for TRPC4 allosteric potentiator project, confirmation (AID 449724;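 active means calcium signal rise more than 3 SD above the low-dose agonist control mean, in both duplicate plates and the primary screen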); conditions: HEK293 mu-opioid receptor cells, Fluo-4 calcium flux, at 10 µM, compound added before EC20 DAMGO stimulus; active compounds read high
# Sequence of Short transient receptor potential channel 4 (Mus musculus) (Q9QUQ5 whole entry, looked up): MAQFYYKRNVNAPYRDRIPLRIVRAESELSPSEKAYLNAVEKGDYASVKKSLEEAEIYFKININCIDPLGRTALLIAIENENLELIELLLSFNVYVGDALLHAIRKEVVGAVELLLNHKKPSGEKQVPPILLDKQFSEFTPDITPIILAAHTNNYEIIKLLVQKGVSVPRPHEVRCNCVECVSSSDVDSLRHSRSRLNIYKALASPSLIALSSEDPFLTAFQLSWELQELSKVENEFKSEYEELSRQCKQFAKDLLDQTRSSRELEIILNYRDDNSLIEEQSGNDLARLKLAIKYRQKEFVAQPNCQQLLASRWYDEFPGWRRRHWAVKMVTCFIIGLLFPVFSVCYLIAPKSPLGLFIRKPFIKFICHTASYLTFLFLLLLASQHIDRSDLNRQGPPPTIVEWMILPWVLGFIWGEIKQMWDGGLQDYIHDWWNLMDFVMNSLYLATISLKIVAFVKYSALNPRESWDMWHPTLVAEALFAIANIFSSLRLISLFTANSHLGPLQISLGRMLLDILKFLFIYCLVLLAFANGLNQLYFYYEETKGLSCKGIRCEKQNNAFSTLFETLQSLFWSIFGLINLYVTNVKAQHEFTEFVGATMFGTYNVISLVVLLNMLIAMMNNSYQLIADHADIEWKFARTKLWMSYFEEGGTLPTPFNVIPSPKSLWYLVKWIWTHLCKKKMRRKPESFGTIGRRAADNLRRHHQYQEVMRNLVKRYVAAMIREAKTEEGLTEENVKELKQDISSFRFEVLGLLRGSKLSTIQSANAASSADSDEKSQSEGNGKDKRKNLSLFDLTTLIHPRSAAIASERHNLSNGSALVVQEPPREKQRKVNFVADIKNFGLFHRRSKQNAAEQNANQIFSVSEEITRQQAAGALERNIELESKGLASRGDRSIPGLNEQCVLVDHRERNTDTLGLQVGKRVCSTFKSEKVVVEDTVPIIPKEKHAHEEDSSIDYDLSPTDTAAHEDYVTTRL
# Sequence of Short transient receptor potential channel 6 (Mus musculus) (Q61143 whole entry, looked up): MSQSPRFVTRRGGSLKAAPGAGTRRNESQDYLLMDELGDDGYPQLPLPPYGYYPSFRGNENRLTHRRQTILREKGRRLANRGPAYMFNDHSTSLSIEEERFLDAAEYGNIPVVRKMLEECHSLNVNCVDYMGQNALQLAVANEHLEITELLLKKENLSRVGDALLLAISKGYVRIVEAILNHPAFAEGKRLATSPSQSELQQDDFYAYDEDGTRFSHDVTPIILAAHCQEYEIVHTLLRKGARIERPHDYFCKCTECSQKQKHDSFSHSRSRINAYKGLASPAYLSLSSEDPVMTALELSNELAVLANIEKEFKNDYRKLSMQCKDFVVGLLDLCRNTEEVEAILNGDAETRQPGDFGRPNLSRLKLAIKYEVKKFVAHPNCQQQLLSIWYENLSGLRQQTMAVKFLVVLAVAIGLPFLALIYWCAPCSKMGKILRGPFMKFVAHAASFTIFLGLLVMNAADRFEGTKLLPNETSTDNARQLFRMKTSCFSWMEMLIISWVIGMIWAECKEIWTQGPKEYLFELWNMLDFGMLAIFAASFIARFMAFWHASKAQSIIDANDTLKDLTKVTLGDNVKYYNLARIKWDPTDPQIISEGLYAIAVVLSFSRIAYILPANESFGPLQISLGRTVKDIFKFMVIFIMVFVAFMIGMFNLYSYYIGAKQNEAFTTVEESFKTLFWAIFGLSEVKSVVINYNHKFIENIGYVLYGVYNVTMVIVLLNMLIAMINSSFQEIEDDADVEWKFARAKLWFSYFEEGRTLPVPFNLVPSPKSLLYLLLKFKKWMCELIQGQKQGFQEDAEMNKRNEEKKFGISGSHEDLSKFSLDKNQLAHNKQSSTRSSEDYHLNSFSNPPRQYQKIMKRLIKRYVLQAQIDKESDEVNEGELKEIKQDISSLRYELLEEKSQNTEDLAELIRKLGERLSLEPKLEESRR
Compound,outcome [1],outcome [2],outcome [3],outcome [4],inhibition [5],outcome [6],outcome [7],outcome [8],outcome [9],outcome [10],outcome [11],outcome [12],inhibition [13],outcome [14],outcome [15],outcome [16],inhibition [6],outcome [13],outcome [5]
CC1(C)CC2CC(C)(CN2C(=O)c2cc(-c3ccc(O)cc3)on2)C1 (stereo not given),inactive,inactive,inactive,inactive,81% (active),inactive,inactive,inactive,inactive,inactive,inactive,inactive,31.1% (active),inactive,inactive,inactive,–,–,–
OCc1ccccc1CNCc1ccccc1,inactive,inactive,inactive,inactive,95% (active),–,inactive,inactive,inactive,inactive,inactive,inactive,18.7% (active),inactive,inactive,inactive,52% (active),–,–
Cc1cc(C)c2[nH]c(=O)c(CN(Cc3cccnc3)C(=S)NCCCN(C)C)cc2c1,inactive,inactive,inactive,inactive,89% (active),–,inactive,inactive,inactive,inactive,inactive,inactive,20.5% (active),inactive,inactive,inactive,60% (active),–,–
O=C(O)c1ccc(NC(=S)NC(=O)c2ccc(-c3ccccc3)cc2)cc1,inactive,inactive,inactive,inactive,64% (active),inactive,inactive,inactive,inactive,inactive,inactive,inactive,43.1% (active),inactive,inactive,inactive,–,–,–
C=CCn1cnc2scc(-c3ccc(CC)cc3)c2c1=O,inactive,inactive,inactive,inactive,57% (active),inactive,inactive,inactive,inactive,inactive,inactive,inactive,–,inactive,inactive,inactive,–,inactive,–
OCC(Cc1ccccc1)NCc1ccccc1C(F)(F)F (stereo not given),inactive,inactive,inactive,inactive,60% (active),inactive,inactive,inactive,inactive,inactive,inactive,inactive,–,inactive,inactive,inactive,–,inactive,–
CCCCCCCNC(=O)COc1ccc2c(c1)C(=O)CC(C)(C)O2,inactive,inactive,inactive,inactive,81% (active),–,inactive,inactive,inactive,inactive,inactive,inactive,24.7% (active),inactive,inactive,inactive,46% (active),–,–
C=C(C)Cn1c(SCC)nc2ccccc2c1=O,inactive,inactive,inactive,inactive,96% (active),inactive,inactive,inactive,inactive,inactive,inactive,inactive,21.3% (active),inactive,inactive,inactive,–,–,–
Cc1cccc(C(=O)Nc2sc(-c3ccccc3)cc2C(=O)O)c1,inactive,inactive,inactive,inactive,98% (active),inactive,inactive,inactive,inactive,inactive,inactive,inactive,19.4% (active),inactive,inactive,inactive,–,–,–
CCCCN(CCCC)/C(N)=N/c1nc(C)cc(C)n1,inactive,inactive,inactive,inactive,–,inactive,inactive,inactive,inactive,inactive,inactive,inactive,35.1% (active),inactive,inactive,inactive,–,–,inactive
Cc1ncsc1CCOC(=O)C12CC3CC(CC(C3)C1)C2,inactive,inactive,inactive,inactive,94% (active),inactive,inactive,inactive,inactive,inactive,inactive,inactive,17.8% (active),inactive,inactive,inactive,–,–,–
CCOCc1cn(CC(=O)c2ccc(Cl)cc2)c(C)nc1=N,inactive,inactive,inactive,inactive,97% (active),–,inactive,inactive,inactive,inactive,inactive,inactive,13% (active),inactive,inactive,inactive,72% (active),–,–
COC(=O)c1cccc(Nc2c3c(nc4ccccc24)CCC3)c1,inactive,inactive,inactive,inactive,96% (active),inactive,inactive,inactive,inactive,inactive,inactive,inactive,30.4% (active),inactive,inactive,inactive,–,–,–
Cn1nnnc1SCCNCc1ccccc1OCc1ccc(Cl)cc1,inactive,inactive,inactive,inactive,88% (active),–,inactive,inactive,inactive,inactive,inactive,inactive,23.5% (active),inactive,inactive,inactive,45% (active),–,–
CC1CCN(CCOCCOc2ccccc2-c2ccccc2)CC1,inactive,inactive,inactive,inactive,101% (active),–,inactive,inactive,inactive,inactive,inactive,inactive,28.2% (active),inactive,inactive,inactive,57% (active),–,–
